Mtb hypoxia rep – PubChem AID 1159583; hit rate 0.1% among 300,000; fluorescence inhibition, % (test concentration not listed); M. tuberculosis hypoxia-regulated fluorescent reporter, fluorescence; in the data active = fluorescence inhibition mostly above about 23%, no sharp cut-off; inactive = mostly below about 17%
PrPC TRFRET – inhibitors of human cell surface prion protein PrPC, primary screen, cell-based, TR-FRET | TR-FRET read-out | inhibition, % at 13.8 µM | hit rate 0.43% among 370,000 | Major prion protein (Homo sapiens), P04156; in the data active = inhibition above about 24%; also: 0% = median of the test wells and 100% = reference compound wells
PrP 5UTR inh – inhibition of PrP 5' UTR reporter expression. inhibition, % (test concentration not listed). cell-based PrP 5' UTR mRNA reporter, plate reader. hit rate 0.35% among 340,000. AID 488862, 2010; in the data active = inhibition above about 52%; also: 0 = median of the neutral control wells
GDH-TPI counter-1 – GDH-TPI coupling enzyme inhibitors, primary screen, artefact control for M. tuberculosis FBA inhibitor project, biochemical, absorbance, full deck; AID 588335, 2011; hit rate 1.2% among 360,000; inhibition, % at 4.8 µM; GDH-TPI coupled enzyme counterscreen, NADH absorbance; in the data active = inhibition above about 30%;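 also: 0% = DMSO wells and 100% = wells lacking the enzyme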
FBA Mtb inh – Mtb FBA enzyme inhibitors, primary screen, biochemical, fluorescence, strain H37Rv | inhibition, % at 1 µM | hit rate 2.3% among 360,000 | purified M. tuberculosis FBA, fluorescence read-out;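 also: 0% = vehicle and 100% = reference inhibitor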
Target sequence (P9WQA3 whole entry, looked up): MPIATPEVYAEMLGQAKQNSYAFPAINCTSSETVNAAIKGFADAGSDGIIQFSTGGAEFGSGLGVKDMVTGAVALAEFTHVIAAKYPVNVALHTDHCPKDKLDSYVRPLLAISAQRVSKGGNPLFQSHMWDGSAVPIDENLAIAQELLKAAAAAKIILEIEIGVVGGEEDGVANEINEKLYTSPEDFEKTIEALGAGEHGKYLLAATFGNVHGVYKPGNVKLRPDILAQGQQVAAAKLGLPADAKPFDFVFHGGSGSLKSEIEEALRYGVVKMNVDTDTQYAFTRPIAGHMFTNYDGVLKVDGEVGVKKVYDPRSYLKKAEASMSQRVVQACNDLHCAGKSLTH
Yp Topo-I inh – Yersinia pestis topoisomerase I inhibitors, primary screen, biochemical, cleavage product accumulation, plate reader, single point. hit rate 0.064% among 360,000. Y. pestis Topo-I cleavage product accumulation. activity, % at 10 µM. DNA topoisomerase I (Yersinia pestis CO92). AID 504884, 2011; in the data active = activity above about 50%, passing the limit was not always enough
Mtb FBA inh conf – M. tuberculosis aldolase blockers, biochemical, fluorescence, strain H37Rv, confirmation; shares compounds with FBA Mtb inh; purified M. tuberculosis FBA, fluorescence read-out; inhibition, % at 1 µM; hit rate 78% among 5,600;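 also: 0% = vehicle wells and 100% = reference inhibitor wells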
GDH-TPI counter-2 – GDH-TPI coupling enzyme inhibitors, artefact control for M. tuberculosis FBA inhibitor project, biochemical, fluorescence, high throughput; shares compounds with FBA Mtb inh; hit rate 81% among 5,600; AID 652141, 2013; inhibition, % at 1 µM; GDH-TPI coupled enzyme counterscreen; in the data active = inhibition above about 10%
GDH-TPI dose – GDH-TPI coupling enzyme inhibitors, dose response, artefact control for M. tuberculosis FBA inhibitor project, biochemical, fluorescence, IC50. IC50, µM. AID 652145, 2013. hit rate 79% among 170. shares compounds with FBA Mtb inh. GDH-TPI coupled enzyme assay, artifact counterscreen; call rule not given here
Starred values were filed as active, the others as inactive; · = no result given; + = active, no number. Rows were chosen to be rich in hits. Some 3.8% of all compounds tested hit in one or more screens of this group. Rule as the data show it, unless noted: active = inhibition above about 27%; inactive = the rest.

SMILES | Mtb hypoxia rep | PrPC TRFRET | PrP 5UTR inh | GDH-TPI counter-1 | FBA Mtb inh | Yp Topo-I inh | Mtb FBA inh conf | GDH-TPI counter-2 | others
CC1CN(Cc2c(O)ccc3c(=O)c(-c4ccccc4)coc23)CC(C)O1 (stereo unspecified) | 3.9 | -5.8 | -16.5 | 24.8 | 89.9* | 15.1 | -5.5 | -6.0
C#CCn1c(=NC(=O)c2ccccc2[N+](=O)[O-])sc2cc(S(C)(=O)=O)ccc21 | · | -0.3 | -28.4 | 11.3 | 2.6 | 3.6 | · | ·
O=c1c2ccccc2nc2c3ccccc3c(NCc3cccnc3)nn12 | -11.1 | -1.4 | 1.4 | 3.1 | 2.2 | 1.3 | · | ·
CN(C)CCCNC(=O)c1cc2c3ccccc3n(C)c2s1 | 12.5 | 4.7 | -3.3 | 17.9 | 6.5 | 4.9 | · | ·
C=CCn1c(-c2cc3cccc(OC)c3o2)n[nH]c1=S | 8.9 | -1.1 | -2.2 | 9.6 | 43.8* | 3.7 | 102.1* | 71.7*
CCOC(=O)[C@]12Cc3c(cc(OC)c(OC)c3OC)C1N(Cc1ccccc1)C(=O)c1ccccc12 (stereo partly specified) | 12.8 | · | · | · | · | · | · | ·
COc1cccc(C=NNc2ccc(Cl)nn2)c1OC | 12.9 | · | · | · | · | · | · | ·
O=C(O)c1ccc2nc(-c3ccccc3)c(-c3ccccc3)nc2c1 | 0.4 | 6.0 | -13.3 | 12.5 | 29.6* | -5.7 | 59.4* | 34.2*
COc1ccc(C=NNC(=O)Cc2csc(Nc3cccc(C(F)(F)F)c3)n2)c(OC)c1 | 3.7 | · | · | · | · | · | · | ·
CCNC(=S)NN=Cc1c(C)nn(-c2cccc(Cl)c2)c1Cl | 10.8 | · | · | · | · | · | · | ·
CCOC(=O)C1C2COc3ccccc3C2N2C(=O)N(c3ccccc3)C(=O)[C@]12C (stereo partly specified) | 7.4 | · | · | · | · | · | · | ·
CC(C)CCN1C(Nc2ccccc2)=NCC1C (stereo unspecified) | 3.6 | · | · | · | · | · | · | ·
COc1ccc(C2CC(c3ccccc3OC(C)=O)=NN2C(C)=O)cc1 (stereo unspecified) | 2.4 | 11.8 | -36.3 | 14.7 | 49.9* | -1.7 | 108.7* | 74.8*
c1ccc(-n2c(-c3cccs3)nc3nc4ccccc4nc32)cc1 | -6.6 | -4.5 | -64.4 | 1.4 | 95.7* | -1.8 | + | +
C=CCOC(=O)COc1cc(C)cc2oc(=O)c3c(c12)CCC3 | 2.8 | 2.1 | 4.7 | 17.4 | 57.0* | -1.7 | + | 169.6*
Cc1c(C)c2c(OCC(=O)NCc3ccco3)cc3c(c2oc1=O)CCC(C)(C)O3 | · | 7.1 | -11.7 | 15.7 | 33.5* | -1.4 | + | +
CCS(=O)(=O)Nc1ccc(C2=NN(S(C)(=O)=O)C(c3cccs3)C2)cc1 (stereo unspecified) | · | -0.8 | -48.2 | 0.0 | 93.2* | -0.9 | 56.9* | 44.6*
Cc1ccc(-n2c3nc(=O)n(C)c(=O)c-3cc3ccccc32)cc1 | 12.0 | -15.3 | · | 13.0 | 27.5* | -7.9 | 93.1* | 87.1*
Cc1ccccc1C(=O)Nc1ccc(C(=O)NN=Cc2ccc(O)cc2)cc1 | 3.2 | · | · | · | · | · | · | ·
O=C(O)c1ccc(-c2ncc[nH]2)cc1 | 12.7 | -3.6 | -16.5 | -1.9 | 48.9* | 5.6 | 0.0 | 1.6
C=CCn1cc(-c2ccccc2)cc(C#N)c1=O | 18.7 | -10.3 | -19.6 | 3.1 | 73.3* | -7.6 | -3.8 | -3.1
CCOc1ccc(C(CCC(=O)O)=NNC(=S)NCCc2ccccc2)cc1 | 4.5 | · | · | · | · | · | · | ·
Cc1ccc(NN=C(C#N)C(=N)N2CCOCC2)cc1 | 3.7 | · | · | · | · | · | · | ·
CCOc1ncccc1C(=O)OCC(=O)N1CCN(S(=O)(=O)c2ccc(Cl)cc2)CC1 | 13.7 | 1.2 | -40.7 | -5.2 | -3.1 | 21.3 | · | ·
